Assay results: PubChem BioAssay
Active and inactive are the calls of the source.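 Rule for the calls, unless noted: active = calcium signal rise more than 3 SD above the low-dose agonist control mean, in both duplicate plates and the primary screen; inactive = the rest.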

Assay: calcium flux activation in mu-opioid HEK293 cells, confirmation, counter-screen for TRPC4 activator project, cell-based, HEK293 mu-opioid receptor line (AID 449723;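 active = hit in primary screen, with calcium signal over 5 SD above buffer well mean in both duplicates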;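 note: counter screen cells carry the mu-opioid receptor alone and lack TRPC4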)
Conditions: Fluo-4 calcium fluorescence, at 10 µM

Which outcome does the source give for `CNCCCOc1ccc2c(c1)CCC2` here?
The outcome was “inactive”.

With `CCN(CCCNS(=O)(=O)c1cc(-c2cc(C)no2)ccc1C)Cc1ccccc1` as the molecule, how does the outcome read?
Its outcome is “inactive”.

For `CCOC(=O)c1oc2ccc(OC)cc2c1NC(=O)CN1CCN(C)CC1`, which outcome is on record?
The outcome was “inactive”.

Which outcome does the source give for `COc1ccc(C(CNC(=O)c2cc(SC)ccc2Cl)N(C)C)cc1` (configuration not stated) here?
Its outcome is “inactive”.

For `O=C(NCCc1ccccn1)C(F)(F)C(F)(F)C(F)(F)C(F)(F)C(F)(F)C(F)F`, which outcome is on record?
The outcome was “inactive”.

With `CCCCCSc1nnc2c(n1)OC(c1cccn1C)N(C(C)=O)c1ccccc1-2` (configuration not stated) as the molecule, how does the outcome read?
The outcome was “inactive”.

For `COc1ccc(-c2cc(C#N)nc(N3CCNCC3)n2)cc1`, which outcome is on record?
Its outcome is “inactive”.

With `Cc1ccccc1NC(=S)NCCc1ccccn1` as the molecule, how does the outcome read?
Its outcome is “inactive”.

For `Cn1c(CN2CCN(c3cccc(Cl)c3)CC2)nc2ccccc21`, which outcome is on record?
Its outcome is “inactive”.

For `O=C(Cn1c(-c2ccccc2)c[n+]2ccsc12)c1ccc(Br)cc1`, which outcome is on record?
Its outcome is “inactive”.

With `CCn1c(N2CCN(Cc3ccc([N+](=O)[O-])cc3)CC2)nc2ccccc21` as the molecule, how does the outcome read?
The outcome was “inactive”.

Which outcome does the source give for `CN(C)C(CNC(=S)Nc1ccc(F)cc1)c1cccnc1` (configuration not stated) here?
The outcome was “inactive”.

With `COc1ccc(C(=O)NC(=S)NNC(=O)c2c(-c3ccccc3)noc2C)cc1OC` as the molecule, how does the outcome read?
Its outcome is “inactive”.

For `CC1CC(C)CN(CCCNC(=O)COc2cc(=O)n(C)c3ccccc23)C1` (configuration not stated), which outcome is on record?
The outcome was “inactive”.

Which outcome does the source give for `CN(C)CCCN(C(=O)c1ccc(C(=O)c2ccccc2)cc1)c1nc2ccc(F)cc2s1` here?
The outcome was “inactive”.

For `CCCCN(CC)CCNC(=O)c1cc2cc3ccc(Cl)cc3nc2o1`, which outcome is on record?
Its outcome is “inactive”.

With `COc1ccc(C(=O)NC(=S)NNC(=O)CCc2ccccc2)cc1` as the molecule, how does the outcome read?
The outcome was “inactive”.

With `CCN(CC)CCSc1nc2ccc(OC)cc2[nH]1` as the molecule, how does the outcome read?
The outcome was “inactive”.

Which outcome does the source give for `Cc1ccc(C)c(OCCCCn2ccnc2)c1` here?
The outcome was “inactive”.

Which outcome does the source give for `Cc1nc(/N=C(\N)NC(=O)NC2CCCCC2)nc2ccccc12` here?
Its outcome is “inactive”.

For `COC(=O)[C@@]1(Cc2ccc(F)cc2)[C@H]2c3cc(C(=O)N(C)C)n(CCc4ccccn4)c3C[C@H]2CN1C(=O)c1ccccc1`, which outcome is on record?
The outcome was “inactive”.

Which outcome does the source give for `O=C(CNS(=O)(=O)c1ccc2ccccc2c1)NCCc1ccccn1` here?
The outcome was “inactive”.

Assay: calcium flux enhancement in mu-opioid HEK293 cells, confirmation, counter-screen for TRPC4 allosteric potentiator project, cell-based, HEK293 mu-opioid receptor line (AID 449724);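 note: HEK293 cells carrying mu-opioid receptor only with no TRPC4 channel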
Conditions: Fluo-4 calcium flux, at 10 µM, compound added before EC20 DAMGO stimulus

For `CN1CCC(CNC(=O)Nc2ccccc2)(c2ccccc2)CC1`, which outcome is on record?
The outcome was “inactive”.

For `Cc1ccc(C)c(OCCCCCn2ccnc2)c1`, which outcome is on record?
Its outcome is “inactive”.

For `CN(C)C(CNC(=O)c1ccc2ccccc2n1)c1ccccc1` (configuration not stated), which outcome is on record?
The outcome was “inactive”.

With `CCn1cc(CN2CCC(n3nccc3NC(=O)CCOc3ccccc3)CC2)cn1` as the molecule, how does the outcome read?
Its outcome is “inactive”.

Which outcome does the source give for `CCOC(=O)C1(CCOc2ccccc2)CCN(Cc2cnc(C)s2)CC1` here?
Its outcome is “inactive”.

With `CCN1CCN(c2ccc(S(=O)(=O)N3CCOCC3)cc2NC(=O)C(C)Oc2cccc(Cl)c2)CC1` (configuration not stated) as the molecule, how does the outcome read?
The outcome was “inactive”.

For `CN(CCc1nc2ccc(Cl)cc2[nH]1)Cc1nc(CC2CC2)no1`, which outcome is on record?
Its outcome is “inactive”.

Which outcome does the source give for `COc1ccccc1CCC(=O)Nc1cc(S(=O)(=O)N2CCCCC2)ccc1N1CCN(C)CC1` here?
Its outcome is “inactive”.

Which outcome does the source give for `CCCCC(=O)NNC(=S)NC(=O)c1ccc(C)cc1` here?
The outcome was “inactive”.

For `Cc1ccc(C2N(c3ccc(Cl)c(Cl)c3)C(=O)C3CCCN32)o1` (configuration not stated), which outcome is on record?
The outcome was “inactive”.

With `COc1ccccc1N1CCN(C(c2cccs2)C(C)NC(=O)c2cccs2)CC1` (configuration not stated) as the molecule, how does the outcome read?
Its outcome is “inactive”.

For `O=C(Nc1nnc(-c2ccccc2Cl)o1)c1nc2ccccc2s1`, which outcome is on record?
The outcome was “inactive”.

With `CCOC(=O)C1(CC2CCCCO2)CCN(Cc2c(C)cc(C)cc2-n2cccn2)CC1` (configuration not stated) as the molecule, how does the outcome read?
Its outcome is “inactive”.

Which outcome does the source give for `Cc1ccccc1OCC(=O)NNC(=S)NC(=O)c1ccco1` here?
The outcome was “inactive”.

For `Cc1ccc(C2(O)CN(c3ccccc3C)C3=[N+]2CCS3)cc1` (configuration not stated), which outcome is on record?
The outcome was “inactive”.

With `Cc1ccccc1C(=O)NNC(=S)NC(=O)c1ccccc1` as the molecule, how does the outcome read?
Its outcome is “inactive”.

With `Cc1ccc(C(=O)NC(=S)NNC(=O)c2ccccc2)cc1` as the molecule, how does the outcome read?
Its outcome is “inactive”.

For `Fc1ccc(-c2nnc(CN3CCN(c4ncc(C(F)(F)F)cc4Cl)CC3)o2)cc1`, which outcome is on record?
The outcome was “inactive”.

With `CNCCCOc1ccc2c(c1)CCC2` as the molecule, how does the outcome read?
The outcome was “inactive”.

For `CCN(CCCNS(=O)(=O)c1cc(-c2cc(C)no2)ccc1C)Cc1ccccc1`, which outcome is on record?
The outcome was “inactive”.

Which outcome does the source give for `CCOC(=O)c1oc2ccc(OC)cc2c1NC(=O)CN1CCN(C)CC1` here?
Its outcome is “inactive”.

For `COc1ccc(C(CNC(=O)c2cc(SC)ccc2Cl)N(C)C)cc1` (configuration not stated), which outcome is on record?
The outcome was “inactive”.

Which outcome does the source give for `O=C(NCCc1ccccn1)C(F)(F)C(F)(F)C(F)(F)C(F)(F)C(F)(F)C(F)F` here?
Its outcome is “inactive”.

For `CCCCCSc1nnc2c(n1)OC(c1cccn1C)N(C(C)=O)c1ccccc1-2` (configuration not stated), which outcome is on record?
The outcome was “inactive”.

With `COc1ccc(-c2cc(C#N)nc(N3CCNCC3)n2)cc1` as the molecule, how does the outcome read?
The outcome was “inactive”.

For `Cc1ccccc1NC(=S)NCCc1ccccn1`, which outcome is on record?
The outcome was “inactive”.

For `Cn1c(CN2CCN(c3cccc(Cl)c3)CC2)nc2ccccc21`, which outcome is on record?
The outcome was “inactive”.

With `O=C(Cn1c(-c2ccccc2)c[n+]2ccsc12)c1ccc(Br)cc1` as the molecule, how does the outcome read?
The outcome was “inactive”.

Which outcome does the source give for `CCn1c(N2CCN(Cc3ccc([N+](=O)[O-])cc3)CC2)nc2ccccc21` here?
The outcome was “inactive”.

Which outcome does the source give for `CN(C)C(CNC(=S)Nc1ccc(F)cc1)c1cccnc1` (configuration not stated) here?
The outcome was “inactive”.

For `COc1ccc(C(=O)NC(=S)NNC(=O)c2c(-c3ccccc3)noc2C)cc1OC`, which outcome is on record?
Its outcome is “inactive”.

Which outcome does the source give for `CC1CC(C)CN(CCCNC(=O)COc2cc(=O)n(C)c3ccccc23)C1` (configuration not stated) here?
The outcome was “inactive”.

Which outcome does the source give for `CN(C)CCCN(C(=O)c1ccc(C(=O)c2ccccc2)cc1)c1nc2ccc(F)cc2s1` here?
The outcome was “inactive”.

Which outcome does the source give for `CCCCN(CC)CCNC(=O)c1cc2cc3ccc(Cl)cc3nc2o1` here?
The outcome was “inactive”.

With `COc1ccc(C(=O)NC(=S)NNC(=O)CCc2ccccc2)cc1` as the molecule, how does the outcome read?
The outcome was “inactive”.

For `CCN(CC)CCSc1nc2ccc(OC)cc2[nH]1`, which outcome is on record?
Its outcome is “inactive”.

For `Cc1ccc(C)c(OCCCCn2ccnc2)c1`, which outcome is on record?
Its outcome is “inactive”.

Which outcome does the source give for `Cc1nc(/N=C(\N)NC(=O)NC2CCCCC2)nc2ccccc12` here?
Its outcome is “inactive”.

For `COC(=O)[C@@]1(Cc2ccc(F)cc2)[C@H]2c3cc(C(=O)N(C)C)n(CCc4ccccn4)c3C[C@H]2CN1C(=O)c1ccccc1`, which outcome is on record?
The outcome was “inactive”.

With `O=C(CNS(=O)(=O)c1ccc2ccccc2c1)NCCc1ccccn1` as the molecule, how does the outcome read?
The outcome was “inactive”.
